Measured values taken from PubChem BioAssay AID2130 (The Scripps Research Institute Molecular Screening Center, 2009).
Out of some 320,000 compounds screened, about 1,700 (0.53%) were called active.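 How the source made its calls: active means inhibition above the campaign mean of all compounds plus 3 SD (cut at about 26% in these data); inactive means the rest.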 The list comes from a sample in which actives are over-represented; it also holds similar structures and randomly drawn compounds.

Molecular target: Protein phosphatase methylesterase 1 (Homo sapiens) (UniProt Q9Y570)
Experiment: human PME-1 methylesterase blockers – biochemical, fluorescence polarization, FP-Rh probe, HTS, primary screen (AID 2130);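 further: competitive labeling of PME-1 active site by serine hydrolase directed probe; 0% = PME-1 with DMSO and 100% = wells lacking PME-1 enzyme; inhibitors block probe labeling so polarization falls and inhibition rises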
Details: recombinant PME-1, FP-Rh probe fluorescence polarization; at 5.9 µM; hits give high values

Chain of Protein phosphatase methylesterase 1 (Homo sapiens) (Q9Y570 whole entry, looked up): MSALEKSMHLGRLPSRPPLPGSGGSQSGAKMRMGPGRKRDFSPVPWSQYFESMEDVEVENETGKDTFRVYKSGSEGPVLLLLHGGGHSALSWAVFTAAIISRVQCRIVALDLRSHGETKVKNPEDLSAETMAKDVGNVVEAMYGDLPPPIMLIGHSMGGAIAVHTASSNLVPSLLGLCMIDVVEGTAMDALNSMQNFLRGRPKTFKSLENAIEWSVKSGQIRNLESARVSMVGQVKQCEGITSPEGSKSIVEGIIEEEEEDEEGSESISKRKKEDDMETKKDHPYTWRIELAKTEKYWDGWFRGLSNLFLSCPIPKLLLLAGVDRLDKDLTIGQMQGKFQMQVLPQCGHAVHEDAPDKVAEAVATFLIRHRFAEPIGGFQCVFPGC

Compound | inhibition
CC1CCC(CN2CCN=C2N(C)C)CC1 (configuration not stated) | 0.76% (inactive)
O=C(Oc1cccc(N2C(=O)C3C4c5ccccc5C(c5ccccc54)C3C2=O)c1)c1ccco1 (configuration not stated) | 2.64% (inactive)
CSc1nc2nc(-c3cccc(C(F)(F)F)c3)ccn2n1 | -7.13% (inactive)
Clc1ccc(Nc2nc(-c3cccs3)cs2)nc1 | 14.9% (inactive)
CCCCC(=O)Nc1nc(C)c(-c2csc(Nc3ccc(Cl)cc3)n2)s1 | 16.9% (inactive)
COc1ccc(NS(=O)(=O)c2cc(C(=O)Nc3ccccc3C(=O)O)ccc2C)cc1 | -3.94% (inactive)
CCCCN1C(N)=NC[C@@H]1CC1CCCCC1 | -2.94% (inactive)
COC/C=C/C1=CC2=CC(=O)C(C)(OC(=O)CCC(=O)OC)C(=O)C2=CO1 (configuration not stated) | -1.35% (inactive)
CC(=O)N1CCc2c(sc(NC(=O)CCS(=O)(=O)c3ccccc3)c2C#N)C1 | -1.35% (inactive)
COc1cccc(C(=O)Nc2nnc(S(=O)(=O)N3CCCCC3)s2)c1 | -0.5% (inactive)
Cc1ccc(N(C(=O)C(F)(F)F)C(C(=O)NC2CCCCC2)c2ccncc2)cc1C (configuration not stated) | 3.24% (inactive)
O=C(NCCCN1CCCCC1)C1CC(=O)N(CCc2ccccc2)C1 (configuration not stated) | 0.2% (inactive)
COC(=O)C1=C(C)NC(=S)NC1c1ccc(OCC(=O)N2CC(C)OC(C)C2)c(OC)c1 (configuration not stated) | 4.05% (inactive)
Cn1nccc1NC(=O)Nc1ccc(OC(F)(F)F)cc1 | 8.73% (inactive)
CCCc1cc(-c2nc(-c3ccc(C)cc3)cs2)ccn1 | -6.39% (inactive)
CCOC(=O)c1c(C)[nH]c(C2=NNC(=NC(C)COC)SC2)c1C (configuration not stated) | -7.22% (inactive)
O=C(CNCc1cccs1)Nc1cc(S(=O)(=O)N2CCCC2)ccc1Cl | 22% (inactive)
Cc1ccc(C2Nc3cccc4cccc(c34)N2)cc1 | 1.72% (inactive)
Cc1ccc(C2C3=C(Nc4[nH]n(-c5ccccc5)c(=O)c42)c2ccccc2C3=O)cc1 (configuration not stated) | 36.4% (active)
O=S(=O)(NC1CCCC1)c1ccc(-n2cnnn2)cc1 | -6.91% (inactive)
FC(F)(F)c1nc(-c2ccccc2)ncc1-c1nnnn1-c1ccccc1 | -1.36% (inactive)
Cc1cc(=O)oc2cc(NC(=O)C3CC(=O)N(Cc4ccccc4)C3)ccc12 (configuration not stated) | 7.03% (inactive)
CCOC(=O)c1ccc(Nc2cc3ccccc3c(=O)[nH]2)cc1 | 51.5% (active)
COc1ccc(C(=O)Nc2ccccc2C(=O)N/N=C/c2ccc(O)c(OC)c2)cc1 | 33.6% (active)
CCO[C@H]1OC(C(=O)N2CCN(Cc3ccccc3)CC2)=C[C@@H](c2cn(C(C)=O)c3ccccc23)[C@@H]1CCCO | 10.4% (inactive)
Cc1ccc(S(=O)(=O)n2cnc3ccccc32)c(C)c1 | -0.58% (inactive)

Compound | inhibition
CCc1nnc(NC(=O)c2sc3nc(C)cc(COC)c3c2N)s1 | -5.69% (inactive)
CC1C(c2ccccc2)=[N+]([O-])C2(CCCC2)N1O (configuration not stated) | -10.2% (inactive)
O=c1[nH]cnc(O)c1C(c1ccc(F)cc1)c1c(O)nc[nH]c1=O | -2.73% (inactive)
COc1cccc(CNC(=O)CN2C(=O)NC(Cc3ccccc3)(c3ccccc3)C2=O)c1 (configuration not stated) | -2.37% (inactive)
COc1ccc(CC(=O)NC2CCSc3ccccc32)cc1OC (configuration not stated) | 8.44% (inactive)
O=C(Nc1ccccc1C(=O)N1CCOCC1)c1ccc(Cl)cc1 | -4.46% (inactive)
CCN=C1S/C(=C\c2cc(Br)ccc2OCC(=O)OCC)C(=O)N1CC | 3.9% (inactive)
COc1ccc(Nc2nc(-c3cccnc3)nc3ccccc23)cn1 | 0.55% (inactive)
O=C(NCCc1c[nH]c2ccccc12)c1cccc(Br)c1 | 4.14% (inactive)
Cc1ccc(-c2csc(-c3cc(C)on3)n2)cc1 | -0.04% (inactive)
Cc1ccc(Nc2nc(-c3ccc(O)cc3O)cs2)nc1 | 29% (active)
Cc1ccccc1N1CC(C(=O)Nc2ccc3c(c2)OCO3)CC1=O (configuration not stated) | 0.7% (inactive)
Cc1ccc(-c2csc(-c3c[nH]c4ccccc34)n2)cc1 | 27.5% (active)
CC(=O)c1c(C)n(-c2ccc(N(C)C)cc2)c2ccc(OCC(N)=O)cc12 | 26.2% (active)
CCc1ccc(C(=O)CSc2nnc(C)c(=O)[nH]2)cc1 | -6.05% (inactive)
CCOC12CC(C)(C)CC(C)(CC3=C1C(=O)CC(C)(C)C3)C2 (configuration not stated) | 2.34% (inactive)
COc1cc(/C=N/Nc2nc3ccccc3s2)ccc1O | 45.3% (active)
O=C(NCc1ccc(Cl)cc1)C1CCN(S(=O)(=O)c2cccs2)CC1 | 11.3% (inactive)
O=c1[nH]c2cccnc2n1-c1ccc([N+](=O)[O-])cc1 | 5.31% (inactive)
CCOC(=O)[C@H]1CCC[C@@H](NS(=O)(=O)c2ccc(NC(C)=O)cc2)C1 | 1.52% (inactive)
COc1ccccc1-c1sc2ccccc2c1-c1ccc(C(C)=O)cc1 | 33.6% (active)
Cc1cc(OCC(=O)NCC(O)c2ccccc2)c2c(C)c(C)c(=O)oc2c1 (configuration not stated) | 1.37% (inactive)
COC(=O)c1sc(=S)n(-c2ccc(Cl)cc2)c1C | -0.65% (inactive)
Cc1ccccc1CCN(CC(=O)NC1CCCCC1)C(=O)c1csnn1 | 3.53% (inactive)
CC(=O)NC1=NN(C(C)=O)C(C)(c2ccc(Cl)s2)S1 (configuration not stated) | -1.89% (inactive)
COc1ccc(NC(=O)CCCNC(=O)Cn2cnc3sc4c(c3c2=O)CCCC4)cc1OC | 3.69% (inactive)
